{"source": "PubChem BioAssay AID1259343", "about": "(VanderVen Lab, College of Veterinary Medicine, Cornell …, 2017)", "note": "Screen size: about 6,200 compounds; about 2,900 (47%) were called active. So high a share suggests a set chosen from earlier hits. The list shows a part of the results. Values without a mark were called inactive. Rule as the data show it: active = inhibition above about 50%; inactive = the rest.", "data": [{"test": "Mycobacterium tuberculosis growth inhibition, primary screen (AID 1259343)", "settings": "inhibition: at 10 µM, hits give high values; outcome: 10 uM", "values": [{"smiles": "Cc1cccc(OCCNC(=O)c2c(NC(=O)C3CC3)sc(C)c2C)c1", "inhibition": "20.2%"}, {"smiles": "CCOC(=O)c1ccc(C#Cc2ccc3c(c2)C(C)(C)CCS3)nc1", "inhibition": "87.4% (active)"}, {"smiles": "CC1(C(=O)Nc2nc(-c3ccccc3Cl)cs2)Cc2ccccc2C(=O)O1", "note": "(centres undefined)", "inhibition": "37.1%"}, {"smiles": "O=c1ccc(-c2cccc(Br)c2)nn1Cc1cccc(F)c1", "inhibition": "48.5%"}, {"smiles": "S=c1[nH]cnc2sc3c(c12)CCCC3", "inhibition": "93.9% (active)"}, {"smiles": "CCC(NC(=O)Nc1ccc(-c2csnn2)cc1)c1nccs1", "note": "(centres undefined)", "inhibition": "-4.07%"}, {"smiles": "O=c1c(O)c(-c2ccc(O)c(O)c2)oc2cc(O)cc(O)c12", "inhibition": "36.4%"}, {"smiles": "COC(=O)c1ccc(C=CC(=O)c2ccc(OC)cc2)cc1", "inhibition": "47.6%"}, {"smiles": "CCCCCC(C)NC(=O)c1ccc([N+](=O)[O-])s1", "note": "(centres undefined)", "inhibition": "-12.6%"}, {"smiles": "Cc1ccc(-c2csc3nc(C4CC4)[nH]c(=O)c23)c(C)c1", "inhibition": "6.81%"}, {"smiles": "CC1=C(C#N)C(C(F)(F)F)(C(F)(F)F)N=C(C2CCCCC2)N1", "inhibition": "11.3%"}, {"smiles": "CCCCOC(=O)Nc1cc(C)c(Cl)cc1OC", "inhibition": "45.3%"}, {"smiles": "O=C(Nc1ccc(-c2cccc(F)c2)cc1)C1CCCN(C(=O)C2CCOCC2)C1", "note": "(centres undefined)", "inhibition": "76.7% (active)"}, {"smiles": "O=c1cnc2ccccc2n1CCOc1ccc(Br)cc1", "inhibition": "22.6%"}, {"smiles": "CC(=O)Nc1cccc(N=C2NN=C(C34CC5CC(CC(C5)C3)C4)CS2)c1", "inhibition": "35.4%"}, {"smiles": "O=c1oc2ccccc2cc1S(=O)(=O)c1ccc(Cl)cc1", "inhibition": "-58.5%"}, {"smiles": "O=C1c2ccccc2C(=O)N1CCCCNc1ccc(F)cc1F", "inhibition": "49.6%"}, {"smiles": "CC(NC(=O)c1c(O)nc2sccn2c1=O)c1ccccc1", "note": "(centres undefined)", "inhibition": "90.9% (active)"}, {"smiles": "Cc1ccc(C=NNC(=S)NC(C)C)o1", "inhibition": "54.2% (active)"}, {"smiles": "O=C1C(=Cc2cc(Br)cs2)COc2ccccc21", "inhibition": "63.5% (active)"}, {"smiles": "Cc1cc(NC(=O)CNCc2csc(-c3cnccn3)n2)ccc1Cl", "inhibition": "77.5% (active)"}, {"smiles": "O=C(CSc1nc2ccccc2s1)NCCN1C(=O)SC(=Cc2ccc3c(c2)OCO3)C1=O", "inhibition": "4.39%"}, {"smiles": "CCCCCCc1ccc(C(=O)N2CCSC2c2ccncc2)cc1", "note": "(centres undefined)", "inhibition": "95.1% (active)"}, {"smiles": "Fc1cc(F)cc(-c2cncc(COc3ccc(F)cc3F)c2)c1", "inhibition": "59.7% (active)"}, {"smiles": "COc1cc(OC)c2c(OC)c(-c3ccc4c(c3)OCO4)c(=O)oc2c1", "inhibition": "70.6% (active)"}, {"smiles": "N#Cc1ccc(CSc2nnc(-c3ccccc3)o2)cc1", "inhibition": "-28.8%"}, {"smiles": "COCCN(CC(=O)N(Cc1ccc(F)cc1)Cc1ccco1)C(=O)N(C)C", "inhibition": "22.5%"}, {"smiles": "Cc1cccc(-n2cc(CNCC3CCCO3)c(-c3cccc(F)c3)n2)c1", "note": "(centres undefined)", "inhibition": "inactive"}, {"smiles": "CCCc1nn(-c2cccc(Cl)c2)c([O-])c1C1=C([n+]2cccc(CC)c2)C(=O)N(CC(C)C)C1=O", "inhibition": "41.4%"}, {"smiles": "Cc1cc(C)cc(-c2nnc(SCc3cc(C)on3)o2)c1", "inhibition": "34.2%"}, {"smiles": "COc1ccc(-c2cnoc2-c2ccc(OC)cc2O)cc1", "inhibition": "-32.9%"}, {"smiles": "CCCn1nc(C)c(CNc2ccc(Br)cc2)c1C", "inhibition": "20%"}, {"smiles": "CCn1nnc2c(N3CCC(Cc4ccccc4)CC3)ncnc21", "inhibition": "75.6% (active)"}, {"smiles": "Cc1cc(NC(=O)CNCCN2CCCOC2=O)ccc1Cl", "inhibition": "77.5% (active)"}, {"smiles": "O=S(=O)(NCC1(c2ccccc2)CC1)N1CCCCCC1", "inhibition": "16.5%"}, {"smiles": "CCOc1ccc(OCCCOc2ccccc2Br)cc1", "inhibition": "95.2% (active)"}, {"smiles": "N#CCSc1nnnn1-c1ccc(O)cc1", "inhibition": "-12.8%"}, {"smiles": "Nc1ncc(Cc2ccc(F)cc2)s1", "inhibition": "93% (active)"}, {"smiles": "O=C(c1ccccc1)C1CCCN(Cc2nc(COc3ccccc3)no2)C1", "note": "(centres undefined)", "inhibition": "inactive"}, {"smiles": "CN1CCN(C(c2ccc(Cl)cc2)c2cc(Cl)c3cccnc3c2O)CC1", "note": "(centres undefined)", "inhibition": "90.6% (active)"}, {"smiles": "CCS(=O)(=O)Oc1ccc(CN(C(=O)c2cccc([N+](=O)[O-])c2)C(C)C)cc1", "inhibition": "-14.5%"}, {"smiles": "CCCCCNc1ncnc2sc3c(c12)CCCC3", "inhibition": "-24.3%"}, {"smiles": "Cc1ccc(CN2CCC(C(=O)Nc3ccc(Oc4cccnc4)cc3)CC2)o1", "inhibition": "61.8% (active)"}, {"smiles": "CCSc1ncc(CN2CCN(c3nc4ccccc4o3)CC2)cn1", "inhibition": "95.3% (active)"}, {"smiles": "CC(=O)Oc1ccc(N2C(=O)c3cccc4c([N+](=O)[O-])ccc(c34)C2=O)cc1", "inhibition": "36.4%"}, {"smiles": "O=C(NN=Cc1ccco1)c1cc(-c2ccc(Cl)cc2)n[nH]1", "inhibition": "43.3%"}, {"smiles": "CC(C)(C)NC(=O)COc1ccc2oc3c(c2c1)CCCC3", "inhibition": "31.6%"}, {"smiles": "O=C(c1ccc(F)c(F)c1F)N1CCC(Cc2ccc(-n3cccc3)cc2)CC1", "inhibition": "56.5% (active)"}, {"smiles": "O=C(Cc1ccc(Cl)cc1)NCCSc1ncc(-c2ccccc2)[nH]1", "inhibition": "60.9% (active)"}, {"smiles": "O=C(O)c1ccccc1-c1c2cc(Br)c(=O)cc-2oc2[c]([Hg])c(O)c(Br)cc12", "inhibition": "66.5% (active)"}, {"smiles": "CC(=NNc1nc2ccccc2[nH]1)c1ccc(C)o1", "inhibition": "84.2% (active)"}, {"smiles": "O=C1C(c2ccccc2)C=Nc2c(-c3ccccc3)cnn21", "note": "(centres undefined)", "inhibition": "-23.2%"}, {"smiles": "Nc1cc([N+](=O)[O-])ccc1NS(=O)(=O)c1ccc(Cl)cc1", "inhibition": "-52.1%"}, {"smiles": "CN(Cc1ccc(-c2ccc(Cl)cc2)o1)C(=O)CNC(=O)c1ccccc1", "inhibition": "72.2% (active)"}, {"smiles": "CCCCc1ccc(N2C3=[N+](CCCS3)CC2(O)c2ccc(C)cc2)cc1", "note": "(centres undefined)", "inhibition": "79.3% (active)"}, {"smiles": "CN(Cc1ccc2c(c1)OCCO2)Cc1cc(-c2ccccc2)no1", "inhibition": "37.6%"}, {"smiles": "c1ccc(Cc2nc(CCOc3ccccc3)n[nH]2)cc1", "inhibition": "36.5%"}, {"smiles": "COc1ccccc1C(C)(C)C(=O)n1nc(C(F)(F)F)nc1N", "inhibition": "7.93%"}, {"smiles": "COc1ccc(N=Cc2cc([N+](=O)[O-])ccc2OC(F)F)cc1", "inhibition": "79.9% (active)"}, {"smiles": "Cc1cc(C)c(Cn2ccnc2CN(C(=O)c2ccc(F)cc2)C2CC2)c(C)c1", "inhibition": "51.5% (active)"}, {"smiles": "O=C(NNC(=O)c1cc2cc(Cl)ccc2o1)c1cnccn1", "inhibition": "101% (active)"}, {"smiles": "N#CCOc1ccc(CNc2ncc(Br)cn2)cc1", "inhibition": "33.8%"}, {"smiles": "CCc1cccc2c3c([nH]c12)C(CC)(CC(=O)O)OCC3", "note": "(centres undefined)", "inhibition": "56.6% (active)"}, {"smiles": "CCC(C(=O)Nc1cc(C2CC2)nn1-c1nc(C)cc(=O)[nH]1)c1ccccc1", "note": "(centres undefined)", "inhibition": "100% (active)"}]}]}
